Data as given in article PMC4336329 (PLoS ONE, 2015).
The whole screen tested about 310,000 compounds, of which about 14,000 (4.5%) showed an effect of 50% or more. The effect is printed as a negative number. The entries come from a sample that favours strong results as a whole.

biological target: human ether-à-go-go-related gene (hERG) potassium channel (human, UniProt Q12809); experiment: primary screen, population patch clamp on CHO cells stably expressing hERG; higher = less effect of the substance
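Also: peak tail current of the secondary pulse compared with the same well before compound.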

human ether-à-go-go-related gene (hERG) potassium channel, sequence (Q12809 whole entry, looked up): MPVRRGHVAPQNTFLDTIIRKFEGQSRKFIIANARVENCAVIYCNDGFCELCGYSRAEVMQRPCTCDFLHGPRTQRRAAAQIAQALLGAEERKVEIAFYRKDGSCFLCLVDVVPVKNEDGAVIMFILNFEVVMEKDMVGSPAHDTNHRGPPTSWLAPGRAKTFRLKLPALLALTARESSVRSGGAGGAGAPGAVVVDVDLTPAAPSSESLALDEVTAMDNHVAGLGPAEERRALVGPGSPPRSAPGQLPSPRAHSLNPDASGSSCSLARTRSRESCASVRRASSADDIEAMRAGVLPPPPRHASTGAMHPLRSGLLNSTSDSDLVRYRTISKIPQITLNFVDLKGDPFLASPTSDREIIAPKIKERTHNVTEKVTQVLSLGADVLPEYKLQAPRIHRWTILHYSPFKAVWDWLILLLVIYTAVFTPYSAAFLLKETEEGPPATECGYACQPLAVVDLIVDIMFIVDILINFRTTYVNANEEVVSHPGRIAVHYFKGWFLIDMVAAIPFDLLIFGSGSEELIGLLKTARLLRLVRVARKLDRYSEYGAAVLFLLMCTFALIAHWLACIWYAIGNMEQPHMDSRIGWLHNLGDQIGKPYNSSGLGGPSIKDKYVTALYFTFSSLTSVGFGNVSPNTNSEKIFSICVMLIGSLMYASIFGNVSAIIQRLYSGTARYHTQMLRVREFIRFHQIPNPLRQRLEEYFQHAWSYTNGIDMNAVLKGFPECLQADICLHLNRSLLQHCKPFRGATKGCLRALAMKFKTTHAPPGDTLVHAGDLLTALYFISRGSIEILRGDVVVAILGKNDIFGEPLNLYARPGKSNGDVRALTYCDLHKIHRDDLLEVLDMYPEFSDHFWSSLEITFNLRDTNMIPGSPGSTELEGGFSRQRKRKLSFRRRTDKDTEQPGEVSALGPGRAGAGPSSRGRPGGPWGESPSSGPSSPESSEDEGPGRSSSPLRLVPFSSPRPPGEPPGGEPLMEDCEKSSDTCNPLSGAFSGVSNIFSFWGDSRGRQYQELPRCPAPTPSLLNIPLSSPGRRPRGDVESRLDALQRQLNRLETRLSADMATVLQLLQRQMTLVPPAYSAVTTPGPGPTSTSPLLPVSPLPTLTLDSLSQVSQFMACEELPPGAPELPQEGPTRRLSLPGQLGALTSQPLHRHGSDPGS

SMILES | hERG current change (%, negative = inhibition) at 10uM [%]
CC(C)N1CCN(Cc2nc(-c3ccccc3)cs2)CC1CCO (stereo not shown) | -47.7
N#C/C(=C\c1cccnc1)c1ccccc1[N+](=O)[O-] | 4.04
CN(C)CCN(CC1CCCN(Cc2ccccc2F)C1)C(=O)Cc1c(F)cccc1F (stereo not shown) | -9.05
C=CCn1c(O)c(C=Nc2ccc(N(CC)CC)cc2)c(=O)[nH]c1=O | -7.13
CN(C)Cc1nnnn1-c1cccc(-n2nnnc2CN(C)C)c1 | 12.3
CCN(CC(=O)Nc1ccc(OC)cc1)C(=O)c1ccc2c(=O)n3c(nc2c1)CCC3 | 9.77
O=C(COc1coc(CN2CCN(c3ccccc3)CC2)cc1=O)NC1CCCCC1 | -46.1
CN(CC(=O)Nc1cccc(F)c1)C(=O)CCc1nc2ccccc2c(=O)[nH]1 | 2.42
COC(=O)c1nnn(-c2ccccc2)c1N | -7.91
CCOC(=O)N1CCN(C(=O)C2CCN(Cc3cccc(OCc4ccccc4)c3)CC2)CC1.O=C(O)C(=O)O | -58.4
CC(=O)c1cc(CN2C(=O)CCC2=O)cs1 | 5.27
CC(=O)Oc1ccc(-c2cccc(C(=O)N(C)c3ccc(O)cc3)c2)cc1 | -17.8
COc1ccc(C(=O)Nc2ccnn2C2CCN(Cc3cn(C)nc3C)CC2)cc1 | 17.1
O=C(O)C(=O)O.O=C(c1ccco1)N1CCN(Cc2ccccc2F)CC1 | 3.7
CC(=O)c1cccc(CN2CCCC(C(=O)Nc3cccc(-n4cccn4)c3)C2)c1 (stereo not shown) | -23.9
CCOc1ccccc1C(=O)NC1CCN(CC(=O)Nc2cc(OC)ccc2OC)CC1 | -77.2
Cc1cccc(NC(=O)CSc2nnc(C3CC3)n2CC2CCCO2)c1 (stereo not shown) | -14.9
Cc1nc(NS(=O)(=O)c2ccccc2)sc1C(=O)N/N=C/c1ccccc1 | -2
COc1ccc(C2C(C(=O)N3CCC4(CC3)OCCO4)CC(=O)N2c2ccc(OC)cc2)cc1 (stereo not shown) | -6.88
CC(O)[C@@H](C(=O)N1CCNCC1)n1cc(CCCCN)nn1.Cl (stereo partly shown) | 14.3

SMILES | hERG current change (%, negative = inhibition) at 10uM [%]
Cc1ccc(S(=O)(=O)N2CCOCC2)cc1NC(=O)CSc1nnc2cc(C)c3ccccc3n12 | -61.8
CCCOc1cc(C)c(S(=O)(=O)NC2CC(C)(C)NC(C)(C)C2)cc1C | -15
O=C(Cc1ccc(Cl)cc1)NCCc1c[nH]c2ccccc12 | -19.8
Cc1ccccc1NN1C(=O)C=CC1=O | -8.26
Nc1c2c(nc3ccccc13)N(C1CCCCC1)CC2 | -65.6
CCn1c(SCc2ccc(C(=O)Nc3nccs3)cc2)nnc1-c1ccc(N)cc1 | -22.2
CCOc1ccc2c(c1)sc(N)[n+]2Cc1cc(C)cc2cccnc12.[Br-] | -74.9
O=C(Nc1ccc2c(c1)OC1(CCCC1)O2)C1CC1 | 3.79
CC(C)C(=O)Nc1ccccc1N1CCN(C(=O)c2ccccc2)CC1 | -14.2
O=c1c2ccccc2nc2n1CC/C2=C\N1CCN(c2ccc([N+](=O)[O-])cc2)CC1 | -78.1
O=C(NNc1cc(Cl)ccc1Cl)c1cccs1 | 7.63
NC(=O)C1CCN(CC(=O)N2c3ccccc3CCc3ccccc32)CC1 | 19.3
CCCCNC(=O)C1CCN(Cc2ccc(OCc3ccccc3)cc2)CC1.O=C(O)C(=O)O | -71.7
OCCC1CN(Cc2cnc(-c3cccc4ccccc34)nc2)CCN1C1CCCCC1 (stereo not shown) | -13.2
CC(C)NS(=O)(=O)c1ccc(NC(=O)C(C)OC(=O)CCC2CCCC2)cc1 (stereo not shown) | 7.06
Cc1ccc(-c2csc3ncn(CC(=O)N4CCOCC4)c(=O)c23)cc1C | -5.43
CCCCCC(=O)Nc1ccc(N2CCN(CC)CC2)c(Cl)c1 | -71.5
COCCNC(=O)CSc1nc2cc(OC)c(OC)cc2c(=O)n1Cc1ccco1 | -61.2
Cc1ccc(S(=O)(=O)Nc2c(NC3CCCCC3)c3ccccc3oc2=O)c(C)c1 | -19.6
COc1ccc(NC(=S)N(CCCN2CCCC2)Cc2cccs2)cc1 | -48

SMILES | hERG current change (%, negative = inhibition) at 10uM [%]
CSc1ccc(CN(C)C(=O)CNC(=O)CNS(=O)(=O)c2ccc(C)c(C)c2)cc1 | -24.1
O=C(CN1CCN(S(=O)(=O)c2ccc(Br)cc2)CC1)N/N=C/c1ccc(Cl)c([N+](=O)[O-])c1 | -17.9
COc1ccc(NC(=O)CN(C)S(=O)(=O)c2cccc3nsnc23)cc1OC | -10.3
CCc1cccc(C)c1NC(=O)CCOc1ccccc1 | 3.79
COc1cccc(NC(=O)N2CCC(N3CCCCC3)CC2)c1 | -7.99
CN1CCN(C2Cc3cc(F)ccc3Sc3ccc(Cl)cc32)CC1.O=C(O)/C=C\C(=O)O (stereo not shown) | -44.8
O=C(CN1CCCC1)Nc1ccc(Cl)cc1C(F)(F)F | 0.32
CCC12OC(=N)C(C#N)(C1C)C(C#N)(C#N)C(c1ccccc1)O2 (stereo not shown) | 2.68
Cc1ccc(C2(c3ccccc3)NC(=O)N(CC(=O)NCc3ccco3)C2=O)cc1C (stereo not shown) | -50.4
O=C(c1cccc([N+](=O)[O-])c1)N1CCCN(C(=O)c2cccc([N+](=O)[O-])c2)CC1 | -42
O=C(CNC(=O)c1cccs1)OCC(=O)c1ccccc1 | 8.55
Clc1ccc(SCCn2ccnc2)cc1 | -1.48
Cc1ccc(-c2nnc3c4ccccc4c(C)nn23)cc1S(=O)(=O)N1CCN(C)CC1 | -6.7
O=C(CSc1n[nH]c(-c2ccccn2)n1)Nc1ccccc1F | -1.74
O=C(O)CCn1c(=S)n(CCC(=O)O)c2ccccc21 | -1.59
CN1OC(COC(=O)c2ccc(Cl)cc2)CC1c1ccccc1 (stereo not shown) | -4.56
CCCCOc1ccc(C(=O)N2CCC(C)CC2)cc1 | -9.48
COc1ccc(C(=O)N/N=C/c2ccc(OC)c(CN3CCCc4ccccc43)c2)cc1 | -11.9
